Bioassay records: PubChem BioAssay, National Center for Advancing Translational Sciences (NCATS)
DRD3 antagonist = D3 dopamine receptor (human) antagonism; max response, negative = inhibition, %; P35462; 2.5% of 360,000 active; D3R cells, DiscoveRx beta-arrestin luminescence, antagonist mode; stronger effect = lower value; in the data active means max response below about -50%; inconclusive means no clear call, values can overlap the other calls
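Cells expressing the human receptor were seeded at 1500 cells/well, incubated overnight at 37 degrees C in 5% CO2, then exposed to library compounds with dopamine controls for 90 minutes at 37 degrees C before luminescent detection.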
GLP1R cytotox = cytotoxicity in counter-screen for GLP-1R inverse agonists | 0.13% of 410,000 active | Potency, µM (top dose mostly 38.3 µM), usual class: inhibitors | HEK293 cAMP-luciferase reporter cells, luminescence, 24 h;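 further: loss of luciferase light is scored as toxicity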
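Compound-treated cells are incubated 24 hr at 37 deg C under 5% CO2 after a 12 hour attachment period, then luciferase detection reagent is added and luminescence is measured following 12 min at room temperature; lowered signal indicates toxicity.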
DRD3 agonist = agonists of human D3 dopamine receptor. max activation, %. AID 652048. 0.58% of 410,000 active. P35462. D3R DiscoveRx beta-arrestin cells, luminescence, 90 min; in the data active means max activation above about 30%
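Cells at 1500/well, incubated overnight, then treated with pinned compounds (dopamine as control) for 90 min at 37 degrees C. DiscoveRx reagent added for 30 - 60 minutes at room temperature; luminescence read.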
GLP-1R agonist = GLP-1 receptor (human) agonism | HEK293 GLP-1R CRE-luciferase, luminescence, 4-6 h; cells express a hypersensitive GLP-1R form | Potency, µM (titrated, usually from 45.6 µM), most hits filed as activators | 0.007% of 380,000 active | AID 624172
Target sequence (P43220 whole entry, looked up): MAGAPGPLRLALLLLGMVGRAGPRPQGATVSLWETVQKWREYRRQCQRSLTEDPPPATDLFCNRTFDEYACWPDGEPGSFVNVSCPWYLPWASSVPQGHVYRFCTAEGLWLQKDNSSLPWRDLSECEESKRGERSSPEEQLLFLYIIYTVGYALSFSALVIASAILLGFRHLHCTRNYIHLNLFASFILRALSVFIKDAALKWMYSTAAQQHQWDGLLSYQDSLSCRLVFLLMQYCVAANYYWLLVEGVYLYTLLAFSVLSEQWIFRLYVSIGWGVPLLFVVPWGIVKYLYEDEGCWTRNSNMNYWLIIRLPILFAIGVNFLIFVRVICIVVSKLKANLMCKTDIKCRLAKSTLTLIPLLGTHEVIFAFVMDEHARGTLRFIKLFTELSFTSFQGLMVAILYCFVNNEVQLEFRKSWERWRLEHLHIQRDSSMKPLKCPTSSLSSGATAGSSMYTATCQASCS
GLP1R inv ag = inverse agonists of human GLP-1 receptor. Potency, µM (titrated, usually from 38.3 µM), actives largely listed as inhibitors. HEK293 GLP-1R CRE-luciferase, luminescence, 24 h; GLP-1R form is constitutively active. AID 624417. 1.6% of 410,000 active. P43220; further: nearly all actives have a fitted effect of over 55% in size
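qHTS in 1536-well format: reporter HEK293 cells expressing constitutive GLP-1R activity in DMEM + 10% Nu serum, 24 hr with compounds at 37 deg C, luminescence read after 12 min with detection reagent.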
ClpP mod = qHTS Assay for Activators of ClpP; purified B. subtilis ClpP, FRET peptide cleavage, 20 min; ATP-dependent Clp protease proteolytic subunit (Bacillus subtilis (strain 168)), P80244; Potency, µM (titrated, usually from 57.5 µM); 1.9% of 340,000 active; active means well fitted falling curve with a large enough effect; inconclusive means small, poorly fitted or top-dose-only effect; inactive means no such curve, though single readings can be large or run the other way; further: the source files actives as falling curves though it sought activators and does not explain the sign; nearly all actives have a fitted effect of over 65% in size
Target sequence (P80244 whole entry, looked up): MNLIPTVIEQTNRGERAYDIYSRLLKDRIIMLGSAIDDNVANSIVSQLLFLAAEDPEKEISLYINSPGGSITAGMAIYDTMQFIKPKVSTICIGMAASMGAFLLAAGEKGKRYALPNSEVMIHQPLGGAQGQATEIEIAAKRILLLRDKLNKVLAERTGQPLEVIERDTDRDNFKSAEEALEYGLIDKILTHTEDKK
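FRET quenching reversal measured ClpP activation: 10 microg/mL B. subtilis ClpP at pH 8 with the FRET-FV decapeptide, read at 430 nm after 320 nm excitation. The 20-min minus 0-min signal was scaled between DMSO/no-enzyme wells and ADEP (5.8 microM final).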
Each line names hits and unclear results; the compound was inactive in the other large screens. A selection: hits, their analogues and other compounds. The true share with any hit is near 5.7%. Unless noted, the call rests on the fitted dose curve; in most records, active means well fitted curve in the direction sought with a large enough effect; inconclusive means small, poorly fitted or top-dose-only effect, or another doubt; inactive means no such curve, though single readings can be large; an effect the other way counts as inactive or inconclusive.

COc1ccc(NC2CCCN(C(=O)CCN3CCCC3=O)C2)cc1 (stereo not given)	none
CCOC(=O)c1ccc(N2C(=O)c3n[nH]c(-c4ccco4)c3C2c2ccc([N+](=O)[O-])cc2)cc1 (stereo not given)	GLP1R cytotox inconclusive, GLP1R inv ag 7.08µM
Cc1ccc(C)c(S(=O)(=O)NC(C)C(=O)Nc2ccc(-c3nc4ccccc4s3)cc2)c1 (stereo not given)	DRD3 agonist 51, ClpP mod 32µM
O=C1OC(c2ccccc2)/C(=C(/O)c2ccc(Cl)cc2)C1=O (stereo not given)	DRD3 antagonist -61.9
COC(=O)CCSc1cc(NCCCOC(C)=O)c([N+](=O)[O-])c2nonc12	none (no result: DRD3 antagonist, GLP1R cytotox, DRD3 agonist, GLP-1R agonist, GLP1R inv ag)
COC(=O)c1sc(NC(=O)COc2ccc(C)cc2)nc1C	none
O=C(CN1c2ccccc2Sc2ccccc21)N/N=C/c1ccc(Cl)cc1Cl	none
Cc1nn2cc(-c3ccccc3)nc2s1	none
COc1ccc2ccc3c(c2c1)N=C[C@]1(O3)N(C)c2ccccc2C1(C)C	DRD3 antagonist -70, GLP1R cytotox inconclusive, GLP1R inv ag inconclusive, ClpP mod inconclusive
COc1ccc(-c2ccc([C@H]3[C@H]4C=CC[C@@H](C)[C@@H]4C(=O)N3Cc3ccccc3)c(F)c2)cc1C	GLP1R inv ag 4.47µM, ClpP mod 25.1µM
Cc1cc(=O)oc2cc(OCc3ccccc3)ccc12	none
Cc1cc2n(n1)C(c1cccs1)Nc1ccccc1-2 (stereo not given)	ClpP mod 20µM
CCN(CC)CCCNC(=O)CCC(=O)Nc1ccc2nc(N3CCCCC3)cc(C)c2c1	GLP1R inv ag inconclusive
Cc1cc(C)c(OCC(=O)Nc2cccc(NC(=O)c3ccco3)c2)c(Br)c1	DRD3 agonist 33.8, GLP1R inv ag inconclusive
C#CCn1c(=NC(=O)c2ccc(S(=O)(=O)N3CCc4ccccc4C3)cc2)sc2cc(S(N)(=O)=O)ccc21	GLP1R cytotox 3.55µM, GLP1R inv ag 3.98µM, ClpP mod 28.2µM
COCCNC(=O)CSc1nc2cc3c(cc2c(=O)n1CCCC(=O)NCc1ccc2c(c1)OCO2)OCO3	none (no result: DRD3 antagonist, GLP-1R agonist)
COc1ccc(OC)c(-c2cc(C3CCN(C(=O)OC(C)(C)C)CC3)[nH]n2)c1	DRD3 agonist 46
CCCC(=O)N1CCC1(C)C(=O)NS(=O)(=O)c1ccc(C(C)(C)C)cc1 (stereo not given)	none
COc1cc(C(=O)n2nc(-c3ccco3)nc2NCc2ccc(Cl)cc2)cc(OC)c1OC	none (no result: DRD3 antagonist, GLP-1R agonist)
CC(C)C1NCCc2c1sc1ccccc21 (stereo not given)	DRD3 antagonist -61, GLP1R inv ag inconclusive
CCc1ccc(CSc2nc(-c3ccccc3OC)nc3c2Cc2c(CO)cnc(C)c2O3)cc1	none (no result: DRD3 antagonist, GLP-1R agonist)
N#Cc1c(N2CCOCC2)nc(-c2ccco2)c2c1CCCC2	GLP1R inv ag inconclusive, ClpP mod 35.5µM
OCCCNC(=S)Nc1ccc(Oc2ccccc2)cc1	none (no result: ClpP mod)
CC(C)(CC(=O)c1ccccc1)CC(=O)c1ccccc1	GLP1R inv ag inconclusive
CCCOc1cccc(NC(=O)c2c(-c3ccccc3Cl)noc2C)c1	GLP1R inv ag inconclusive (no result: DRD3 antagonist, GLP-1R agonist)
c1ccc(-c2ccc(-c3nc(-c4ccccn4)no3)cc2)cc1	ClpP mod 25.1µM
Cc1cc(Cl)ccc1OCC(=O)Nc1c(C(=O)c2ccccc2)oc2ccccc12	none (no result: DRD3 antagonist, GLP-1R agonist)
CCOC(=O)COc1c(-c2ccc(OC)cc2)oc2ccccc2c1=O	ClpP mod 32µM
C=CCn1c(SCC(=O)Nc2ccc(-c3nc4ccc(C)cc4s3)cc2)nnc1-c1ccccc1	GLP1R inv ag inconclusive, ClpP mod 15.8µM
O=C(CN1CCN(c2ccccc2F)CC1)c1c[nH]c2ccc(F)cc12	none
O=C(CSc1nc2c(sc3ccccc32)c(=O)n1CCCN1CCCC1)NCC1CCCO1 (stereo not given)	DRD3 antagonist -57, GLP1R inv ag inconclusive, ClpP mod inconclusive
CCCCn1cc(S(=O)(=O)c2cc(C)ccc2C)c(=O)c2cc(F)c(N3CCC(C)CC3)cc21	none (no result: DRD3 antagonist, GLP-1R agonist)
COc1ccc(S(=O)(=O)c2ccc(OC)c(OC)c2)cc1OC	ClpP mod 32µM
CS(=O)(=O)N1CCc2cc(C(=O)Nc3cccc(F)c3)ccc21	none (no result: DRD3 antagonist, GLP-1R agonist)
Oc1c(C(c2ccccc2Cl)N2CCCC2)ccc2cccnc12 (stereo not given)	DRD3 antagonist -52.9, GLP1R inv ag 3.55µM
Cc1ccc(-c2nnc(COC(=O)c3ccco3)o2)cc1	DRD3 antagonist -95
FC(F)(F)c1cnc(Sc2nnc(-c3cccs3)n2CC2CCCO2)c(Cl)c1 (stereo not given)	DRD3 agonist 31
CN1CCN(Cc2c(C#N)c3ccccc3n2C)CC1	GLP1R inv ag inconclusive
O=C(CCNC(=O)Cn1cnc2ccccc2c1=O)NCC1COc2ccccc2O1 (stereo not given)	DRD3 antagonist -58
CCCCOc1ccc(C(=O)N2CCC(C)CC2)cc1	GLP1R inv ag inconclusive
CCc1cccc(NC(=O)Cn2c(=O)n(-c3ccccc3C)c(=O)c3c2c2cc(C)ccc2n3C)c1	none (no result: DRD3 antagonist)
CC(C)C[C@H]1CNC(=S)N1C[C@H]1CCCN1C[C@H](Cc1ccc(O)cc1)N1C[C@H](CC(C)C)N(CC2CCCCCC2)C1=S	DRD3 antagonist -65, GLP1R inv ag inconclusive
Cc1cc(C(=O)O)c(=O)[nH]c1C	ClpP mod 25µM
COc1cc2[nH]c(=S)nc(NCCCOC(C)C)c2cc1OC	DRD3 antagonist -78.3
Cc1cccc(C)c1NC(=O)COC(=O)c1c2c(nc3ccccc13)/C(=C\c1ccc3c(c1)OCO3)CCC2	DRD3 antagonist -58
CCOc1cc2[nH]c(=O)n(CCCC(=O)NCc3ccco3)c(=O)c2cc1OCC	ClpP mod 25µM
Cc1ccnc(NC(=O)CCC2COc3ccccc3O2)c1 (stereo not given)	none
CCn1c(C)c(C)c2cc(C(=O)N3CCc4ccccc4C3)ccc21	GLP1R inv ag 8.9µM
Cc1ccc(NC(=O)CN2CCN(C(=O)c3ccco3)CC2)cc1	none (no result: ClpP mod)
O=C(Cn1c(=O)oc2cc(S(=O)(=O)N3CCCC3)ccc21)Nc1ccc(F)cc1F	none (no result: DRD3 antagonist, GLP-1R agonist)
